Laboratory results published in PubChem BioAssay AID1347172 (National Center for Advancing Translational Sciences (NCATS), 2019).
Inconclusive results are not listed. A call without a number means that no potency is given here. The source made the active and inactive calls. Calls come from the whole dose curve; as a rule, active = well fitted inhibition curve with a large enough effect; inconclusive = small, poorly fitted or top-dose-only effect; inactive = flat fitted curve, though single readings scatter.

Test: Secondary qRT-PCR qHTS assay for selected Zika virus inhibitors
Settings: Vero cells ZIKV infection, NS5 RNA qRT-PCR, 24 h; series mostly up to 32.6 µM
Description: Assay Submitters (PI): Avindra Nath, Ph.D., National Institute of Neurological Disorders and Stroke (NINDS), Bethesda, MD Radhakrishnan Padmanabhan, Ph.D., Georgetown University (GU), Washington D.C. Zika Virus causes congenital defects, including microcephaly and is associated with Guillain-Barre syndrome, eningoencephalitis and myelitis in infected adult. […] Using a target-based approach, we hope to establish a screening paradigm to uncover novel, cell-active NS2B-NS3 protease (Zika Virus) specific inhibitors from NCATS' collection of small molecules using qHTS. […] Four assay panel was created to identify potential Zika Virus inhibitors. Namely, (1) GU unlinked NS2B-NS3 AMC tagged protease qHTS, (2) GU unlinked NS2B-NS3 Rhodamine tagged protease qHTS, (3) NINDS linked NS2B-NS3 AMC tagged protease qHTS, (4) NINDS linked NS2B-NS3 Rhodamine tagged protease qHTS. Inhibitors of the Zika virus primary screens are confirmed using qRT-PCR secondary assays, qRT-PCR mCherry orthogonal assay, and qRT-PCR viability counterscreen. Early Translation Branch (ETB) National Center for Advancing Translational Sciences (NCATS), Rockville, MD National Institute of Health (NIH), Bethesda, Maryland
384-well ZIKV qRT-PCR Assay: Vero cells were treated with the indicated compounds at different concentrations, infected with ZIKV (MOI=1) and incubated at 37 degrees C for 3 hours to permit virus invasion. After 3 hr, supernatant was removed, and cells were washed once to remove extracellular virus. After a further 21 hr incubation, infected cells were washed three times with cold PBS (4 degrees C). Plates were then process using the TaqmanGene Expression Cells-to-Ct Kit (ThermoFisher Scientific) following the manufactures protocol. Primers directed to the NS5 sequence (F-[…]; R-GCTCGGCCAATCAGTTCA) along with Taqman probe (FAM-[…]-BHQ; Biosearch Technologies) were used to quantify drug inhibition of viral load. Reactions were run at initial 95 degrees C for 10 min, then 40 cycles of 95 degrees C for 20 sec and 60 degrees C for 40 sec using a LightCycler 480 (Roche). Relative viral copy numbers were generated by normalizing to cells treated with vehicle.

Structure (SMILES) | Potency
CN(C)[C@@H]1C(=O)C(C(N)=O)=C(O)[C@@]2(O)C(=O)C3=C(O)c4c(O)cccc4[C@@](C)(O)[C@H]3C[C@@H]12 | inactive
C[C@]12CC[C@@H]3c4ccc(OC(=O)N(CCCl)CCCl)cc4CC[C@H]3[C@@H]1CC[C@@H]2O | inactive
Oc1c(Cl)c(Cl)c(Cl)c(Cl)c1Cl | inactive
CN(C)[C@@H]1C(=O)C(C(N)=O)=C(O)[C@@]2(O)C(=O)C3=C(O)c4c(O)ccc(Cl)c4[C@@](C)(O)[C@H]3C[C@@H]12 | inactive
O=C(Nc1ccc(Br)cc1)c1cc(Br)cc(Br)c1O | 22.4 µM (active)
